Rows were chosen to be rich in hits. Some 3.9% of all compounds tested hit in one or more screens of this group.
D1 PAM = human D1 dopamine receptor positive modulation | AID 504651 | 360,000 tested, 0.036% active | HEK293 TREx D1 cells, calcium flux, dopamine EC20 potentiation | P21728 | potentiation, % at 10 µM; in the data active = potentiation above about 30%
Eya2 inh = Eya2 (human) phosphatase inhibition | AID 488837 | Potency, µM (highest dose often 76.9 µM), usual class: inhibitors | 330,000 tested, 0.006% active | O00167 | recombinant Eya2, OMFP fluorescence dephosphorylation (OMFP is methylfluorescein phosphate)
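Eya2 protein (added as 0.2 uM solution) was preincubated with compound for 10 min at ambient temperature in 50 mM HEPES pH 7.5, 50 mM NaCl, 5 uM MgCl2, 0.05% BSA, 1 mM DTT. OMFP (added at 50 uM) then reacted 10 min; fluorescence read at 485/525 nm.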
USP2a block = inhibitors of human ubiquitin-specific protease USP2a. O75604. USP2 core, Ub-CHOP2 coupled fluorogenic reporter, 485/531. Potency, µM (series often up to 38.3 µM), most hits filed as inhibitors. 330,000 tested, 0.01% active
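USP2 core (10nM final) preincubated 30min RT with compound in 20mM Tris-HCl pH 8.0, 2mM CaCl2, 2mM beta-mercaptoethanol, 0.05% CHAPS; 25nM Ub-CHOP2 plus 25nM reporter substrate added, fluorescence (Ex485/Em531) read after 60min.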
D1 antag = antagonists of human D1 dopamine receptor; P21728; HEK293 TREx D1 cells, calcium flux, dopamine EC80; hits give low values; activity change, negative = inhibition, % at 10 µM; 360,000 tested, 3.2% active; in the data active = activity change below about -30%
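Antagonism measured as reduced calcium response to an EC80 dopamine addition following 180 s compound pre-read; cells were inducible HEK293 Trex D1 plated overnight at 30 C, read kinetically at 1 cycle/sec.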
GALK inh = inhibitors of human galactokinase | Purified GALK, Kinase-Glo residual ATP luminescence | Potency, µM (doses to about 57.5 µM), hits mostly inhibitors | 270,000 tested, 0.007% active
Target sequence (P51570 whole entry, looked up): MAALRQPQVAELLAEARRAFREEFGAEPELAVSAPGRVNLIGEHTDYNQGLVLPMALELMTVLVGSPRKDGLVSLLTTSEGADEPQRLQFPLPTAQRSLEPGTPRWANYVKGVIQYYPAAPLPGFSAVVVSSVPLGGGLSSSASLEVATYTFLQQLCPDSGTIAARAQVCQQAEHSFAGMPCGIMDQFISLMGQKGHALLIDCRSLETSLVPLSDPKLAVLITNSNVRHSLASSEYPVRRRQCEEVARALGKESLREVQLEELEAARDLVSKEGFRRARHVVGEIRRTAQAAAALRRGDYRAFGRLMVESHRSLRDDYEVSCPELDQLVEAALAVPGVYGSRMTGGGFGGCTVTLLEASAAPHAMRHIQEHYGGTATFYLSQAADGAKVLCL
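Human GALK (5 nM) with 35 uM ATP and 100 uM galactose in 20 mM HEPES pH 8.0, 5 mM MgCl2, 60 mM NaCl, 1 mM DTT, 0.01% BSA. After 1 h at room temperature, leftover ATP was read by Kinase-Glo Plus luminescence.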
D1 ag = human D1 receptor agonism | 360,000 tested, 1% active | HEK293 T-REx D1 cells, calcium flux, agonist mode | P21728 | activation, % at 2 µM; in the data active = activation above about 30%
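Agonism was scored from calcium flux recorded over 180 s (1 read/s) after pintool compound addition, following a 10-cycle baseline. Cells were inducible force-coupled HEK293 TREx D1, plated overnight at 30 C and loaded with no-wash calcium dye.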
Large screens that a line does not name were inactive. Unless noted, calls follow the shape of the dose curve; as a rule, active = well fitted inhibition curve with a large enough effect; inconclusive = small, poorly fitted or top-dose-only effect, or effect the other way; inactive = flat fitted curve, though single readings scatter.

Cc1ccccc1OCC(=O)N(Cc1cccs1)C1CCS(=O)(=O)C1 (configuration not stated)	none
O=C(Nc1ccc(Oc2cccnc2)cc1)c1ccccc1F	D1 antag -42
Cc1cccc(N(CC(=O)N/N=C/c2cc([N+](=O)[O-])ccc2Cl)S(C)(=O)=O)c1C	D1 antag -45.4 (no result: GALK inh)
Cc1ccc(-c2nnn(C/C(N)=N/O)n2)cc1	D1 antag -39
CN(C)c1ccc(/C=C2/SC(=O)N(CCN=C3NS(=O)(=O)c4ccccc43)C2=O)cc1	D1 ag 40
O=C(CCN1CCN(c2ccccc2F)CC1)Nc1ccccc1F	none
CCCCn1c(=N)n(CCOc2ccc(C)cc2)c2ccccc21	D1 ag 50 (no result: GALK inh)
CC(C)c1ccc(Nc2sc(C(=O)c3ccccc3)c(N)c2S(=O)(=O)c2ccccc2)cc1	none (no result: Eya2 inh, USP2a block, GALK inh)
Cc1ccc(Cl)cc1Nc1sc(C(=O)c2ccccc2)c(N)c1S(=O)(=O)c1ccccc1	D1 antag -51, D1 ag 54 (no result: Eya2 inh, USP2a block, GALK inh)
Cc1cccc(NC(=O)CSc2nc3c(c(=O)[nH]2)CN(Cc2ccc4c(c2)OCO4)CC3)c1C	none (no result: Eya2 inh, USP2a block, GALK inh)
COc1ccc(C)cc1NC(=O)CCN1CCN(c2ccccc2F)CC1	D1 antag -45.1
Cn1nc(C(=O)NCc2ccccc2Cl)c2c1-c1ccccc1SC2	D1 antag -33 (no result: Eya2 inh, USP2a block, GALK inh)
Cc1ccc(-n2ncc3c(SCC(=O)NNC(=O)C(C)C)ncnc32)cc1	D1 antag -54
Cc1ccc(SCc2nc(-c3ccc(C(=O)NCCc4ccc(Cl)cc4)cc3)oc2C)cc1	none (no result: Eya2 inh, USP2a block, GALK inh)
O=C(Nc1ccc(Cc2ccncc2)cc1)c1ccc(N2CCOCC2)c([N+](=O)[O-])c1	D1 antag -44
C/C=C/C=C/C(=O)N1CC2(CC(c3cccc(NC(=O)/C=C/C)c3)=NO2)C[C@@H]1C(N)=O (some centres not stated)	none
CCCC1=C(C(=O)OCC)C(c2ccc(OC)c(C)c2OC)C(C#N)=C(N)O1 (configuration not stated)	D1 ag 56 (no result: GALK inh)
COc1ccc(CN2COc3ccc4c(-c5ccccc5)cc(=O)oc4c3C2)cc1OC	none (no result: Eya2 inh, USP2a block, GALK inh)
Cc1cccc(C(=O)Nc2c3c(nn2C(C)(C)C)CS(=O)(=O)C3)c1	none
COCCN1CCn2c(nc3cc(NC(=O)c4ccc(OC)cc4)ccc32)C1	D1 antag -52
Cc1ccc(S(=O)(=O)c2nnn3c2nc(N2CCOCC2)c2sccc23)cc1C	none (no result: Eya2 inh, USP2a block, GALK inh)
COC(=O)C1=C(C)N(Cc2ccccc2)C(=NCC(C)C)N[C@H]1c1cccc(F)c1	D1 antag -40.8, D1 ag 81.5 (no result: GALK inh)
CCOC(=O)c1c(C)[nH]c(CCC(=O)NCc2ccccc2C)c1C	none (no result: Eya2 inh, USP2a block, GALK inh)
CC(C)Cn1c(N)c(C(=O)COC(=O)c2ccc3c(c2)OCCO3)c(=O)n(C)c1=O	none
N#Cc1cccc(CN2CCC(=O)N([C@H](CO)Cc3ccccc3)CC2)c1	D1 antag -45 (no result: GALK inh)
CN1CCCC(CC2c3ccccc3Sc3ccccc32)C1 (configuration not stated)	D1 antag -41, D1 ag 53 (no result: GALK inh)
Cc1ccc(-n2ccnc(NCCc3ccc(S(N)(=O)=O)cc3)c2=O)c(C)c1	none (no result: Eya2 inh, USP2a block, GALK inh)
Cc1cc(C)cc(-n2c(SCC(=O)NCc3ccc4c(c3)OCO4)nc3ccccc3c2=O)c1	D1 antag -36.5
COCC(C)Nc1ncnc2c1cnn2-c1ccc(C)c(C)c1 (configuration not stated)	none (no result: Eya2 inh, USP2a block, GALK inh)
O=C(COc1ccccc1[N+](=O)[O-])OC1CCS(=O)(=O)C1 (configuration not stated)	D1 antag -78.5
CC(=O)NC(NC(=S)Nc1ccc(N=Nc2ccccc2)cc1)C(Cl)(Cl)Cl (configuration not stated)	D1 antag -44
Cc1ccc(C(=O)Nc2nnc(S(=O)(=O)N3c4ccccc4CC3C)s2)cc1 (configuration not stated)	none (no result: Eya2 inh, USP2a block, GALK inh)
O=C(N/N=C(\c1ccccc1)c1cccnc1)c1cccc(F)c1	D1 antag -41
CCc1ccc(CNC(=O)Cn2nc(C)n3c(cc4cc(C)ccc43)c2=O)cc1	none (no result: Eya2 inh, USP2a block, GALK inh)
O=C(CSc1cc([N+](=O)[O-])cc(S(=O)(=O)Cc2ccccc2)c1)NC1CC1	D1 antag -40
O=C(COC(=O)[C@@H]1CC(O)CN1S(=O)(=O)c1ccccc1[N+](=O)[O-])Nc1ccc2ccccc2c1 (some centres not stated)	D1 antag -32
COc1ccc(NC(=O)c2cccc(OC(=S)N3CCOCC3)c2)cc1	none
O=S(=O)(c1ccc2c(c1)OCCO2)N1CCN(S(=O)(=O)c2ccccc2Cl)CC1	none (no result: Eya2 inh, USP2a block, GALK inh)
O=C(COc1ccc(Cl)cc1)Nc1ccc(N2CCN(C(=O)c3ccco3)CC2)cc1	D1 antag -31
CN(CC(=O)Nc1ccc(F)c(Cl)c1)S(=O)(=O)c1cccc2nsnc12	D1 antag -34
CN1C(=O)C2(Nc3ccccc3-c3nc4ccccc4n32)c2ccccc21 (configuration not stated)	none
CNCC/C=C1/c2ccccc2CSc2ccccc21	D1 antag -51
COc1cc(NC(=O)CN2C(=O)C(c3ccc(C)cc3)=NC23CCCCCC3)cc(OC)c1	none (no result: Eya2 inh, USP2a block, GALK inh)
COCCCNC(=O)c1ccc(NC(=O)N2CCCCc3ccccc32)cc1	none (no result: Eya2 inh, USP2a block, GALK inh)
Cc1ccc(C(=O)NCCc2csc(-c3cccc(F)c3)n2)cc1C	none (no result: Eya2 inh, USP2a block, GALK inh)
CCOc1ccccc1NC(=O)CC(c1ccc(F)cc1)N1Cc2ccccc2C1=O (configuration not stated)	none (no result: Eya2 inh, USP2a block, GALK inh)
Cn1nc(C(F)(F)F)c(-c2ccc(F)cc2)c1NC(=O)Nc1ccc(F)cc1	D1 antag -67, D1 ag 31
O=C(N/N=C/c1c[nH]c2ccccc12)c1ccccc1	none
CN1Cc2sccc2C(c2ccc(O)c(O)c2)C1 (configuration not stated)	none (no result: D1 PAM, USP2a block, D1 antag, GALK inh, D1 ag)
Cc1ccc(NC(=O)c2ccc3c(c2)NC(=O)c2ccccc2S3)c(Cl)c1	none (no result: Eya2 inh, USP2a block, GALK inh)
CCOC(=O)c1cc(C#N)c(NCc2ccccc2)nc1C	D1 antag -43
C=CCN(c1ccccc1)S(=O)(=O)c1cccc(C(=O)NC2CCN(Cc3ccccc3)CC2)c1	D1 antag -37 (no result: GALK inh)
Nc1nc2c(ncn2[C@H]2C[C@H](O)[C@@H](CO)O2)c(=O)[nH]1	D1 antag -30 (no result: GALK inh)
CNC(=S)N1N=C(c2ccc(Br)cc2)CC1c1ccc(OC)cc1 (configuration not stated)	none
COc1ccc(OC)c(NC(=O)CCN2CCN(c3ccccc3F)CC2)c1	D1 antag -38.2
COc1ccc(C(C)NC(=O)C2CCCC2)cc1OC (configuration not stated)	D1 antag -48
CCC(C(=O)Nc1ccc(S(=O)(=O)N(C)C2CCN(C)CC2)cc1)c1ccccc1 (configuration not stated)	D1 ag 30 (no result: GALK inh)
CCn1c2ccccc2c2cc(CNCc3ccc(OC)cc3OC)ccc21	D1 ag 94
COc1cc(OC)c(C(=O)NC23CC4CC(CC(C4)C2)C3)cc1OC	none
